Records with an inconclusive call do not appear. The source made the active and inactive calls. The call rests on the fitted dose curve; in most records, active means well fitted inhibition curve with a large enough effect; inconclusive means small, poorly fitted or top-dose-only effect; inactive means flat fitted curve, though single readings scatter.
Assays:
PAD = experiment: qHTS profiling for inhibitors of Plasmodium falciparum proliferation (AID 504749); further: potency means the concentration at half of the fitted maximal effect; conditions: P. falciparum in erythrocytes, SYBR Green DNA, 72 h; series mostly up to 28.7 µM
Outline: (§1)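 Three-day growth assay of blood-stage parasites in erythrocytes (0.3% parasitemia, 2.5% hematocrit) at 37 C, 5% CO2, quantified by SYBR Green DNA staining after overnight detergent lysis.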

PC15 = experiment: as above; conditions: P. falciparum in erythrocytes, SYBR Green DNA, 72 h; series mostly up to 28.7 µM
Outline: as §1

PC26 = experiment: as above; conditions: P. falciparum in erythrocytes, SYBR Green DNA, 72 h; series mostly up to 28.7 µM
Outline: as §1

PC49 = experiment: as above; conditions: P. falciparum in erythrocytes, SYBR Green DNA, 72 h; series mostly up to 28.7 µM
Outline: as §1

SC27B = experiment: as above; conditions: P. falciparum in erythrocytes, SYBR Green DNA, 72 h; series mostly up to 28.7 µM
Outline: as §1

TAB109 = experiment: as above; conditions: P. falciparum in erythrocytes, SYBR Green DNA, 72 h; series mostly up to 28.7 µM
Outline: as §1

TAB113 = experiment: as above; conditions: P. falciparum in erythrocytes, SYBR Green DNA, 72 h; series mostly up to 28.7 µM
Outline: as §1

TAB165 = experiment: as above; conditions: P. falciparum in erythrocytes, SYBR Green DNA, 72 h; series mostly up to 28.7 µM
Outline: as §1

W2 = experiment: as above; conditions: P. falciparum in erythrocytes, SYBR Green DNA, 72 h; series mostly up to 28.7 µM
Outline: as §1

KB-3-1 = experiment: Cytotoxic Profiling of Annotated Libraries Using Quantitative High-Throughput Screening (AID 1296008); conditions: Five cell lines viability, CellTiter-Glo ATP luminescence, 48-72 h; max response: stronger effect = lower value; further: on the % scale 0 is the no-effect control and ±100 the full control effect
Outline: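 Cytotoxicity was measured as CellTiter-Glo ATP luminescence, read after 10 min at room temperature. Compound treatment of the cells lasted 48 or 72 hr at 37 degrees Celsius in a qHTS format.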
Further: nearly all actives have a fitted effect of over 60% in size.

NCC[C@H](O)C(=O)N[C@@H]1C[C@H](N)[C@@H](O[C@H]2O[C@H](CN)CC[C@H]2N)[C@H](O)[C@H]1O[C@H]1O[C@H](CO)[C@@H](O)[C@H](N)[C@H]1O
inactive: Potency (PAD) | Potency (PC15) | Potency (PC26) | Potency (PC49) | Potency (SC27B) | Potency (TAB109) | Potency (TAB113) | Potency (TAB165) | Potency (W2) | max response (KB-3-1) 4.22%

CCOC(=O)Cc1ccc(-c2ccccc2)cc1
inactive: Potency (PAD) | Potency (PC15) | Potency (PC26) | Potency (PC49) | Potency (SC27B) | Potency (TAB109) | Potency (TAB113) | Potency (TAB165) | Potency (W2) | max response (KB-3-1) 6.55%

C=CCOc1ccc(CC(=O)O)cc1Cl
inactive: Potency (PAD) | Potency (PC15) | Potency (PC26) | Potency (PC49) | Potency (SC27B) | Potency (TAB109) | Potency (TAB113) | Potency (TAB165) | Potency (W2) | max response (KB-3-1) 11.1%

O=C1CCC(c2ccccc2)(C2CCN(Cc3ccccc3)CC2)C(=O)N1 (stereo unspecified)
active: Potency (W2) 6750 nM
inactive: Potency (PAD) | Potency (PC15) | Potency (PC26) | Potency (PC49) | Potency (SC27B) | Potency (TAB113) | Potency (TAB165) | max response (KB-3-1) 17.5%

O=C(Nc1ccc(O)cc1)c1ccccc1O
inactive: Potency (PAD) | Potency (PC15) | Potency (PC26) | Potency (PC49) | Potency (SC27B) | Potency (TAB109) | Potency (W2) | max response (KB-3-1) 4.06%

NC(=O)C1c2ccccc2CCc2ccccc21
inactive: Potency (PAD) | Potency (PC15) | Potency (PC26) | Potency (PC49) | Potency (SC27B) | Potency (TAB109) | Potency (TAB113) | Potency (TAB165) | Potency (W2) | max response (KB-3-1) 5.54%

CC12CCC(C1)C(C)(C)C2=O (stereo unspecified)
inactive: Potency (PAD) | Potency (PC15) | Potency (PC26) | Potency (PC49) | Potency (SC27B) | Potency (TAB109) | Potency (TAB113) | Potency (TAB165) | Potency (W2) | max response (KB-3-1) 3.69%

CN1C(=O)C[C@@H](C(=O)N[C@@H](Cc2cnc[nH]2)C(=O)N2CCC[C@H]2C(N)=O)NC1=O
inactive: Potency (PAD) | Potency (PC15) | Potency (PC26) | Potency (PC49) | Potency (SC27B) | Potency (TAB109) | Potency (TAB113) | Potency (TAB165) | Potency (W2) | max response (KB-3-1) 5.84%

[O]=[Bi][O]C(=O)[O][Bi]=[O]
inactive: Potency (PAD) | Potency (PC15) | Potency (PC26) | Potency (PC49) | Potency (SC27B) | Potency (TAB109) | Potency (TAB113) | Potency (TAB165) | Potency (W2) | max response (KB-3-1) -15.6%

N=C(N)n1cccn1
inactive: Potency (PAD) | Potency (PC15) | Potency (PC26) | Potency (PC49) | Potency (SC27B) | Potency (TAB109) | Potency (TAB113) | Potency (TAB165) | Potency (W2) | max response (KB-3-1) 3.42%

O=C1c2ccccc2CN2C(=O)c3ccccc3CN12
inactive: Potency (PAD) | Potency (PC15) | Potency (PC26) | Potency (PC49) | Potency (SC27B) | Potency (TAB109) | Potency (TAB113) | Potency (TAB165) | Potency (W2) | max response (KB-3-1) 1.75%

C[Se]CC[C@H](N)C(=O)O
inactive: Potency (PAD) | Potency (PC15) | Potency (PC26) | Potency (PC49) | Potency (SC27B) | Potency (TAB109) | Potency (TAB113) | Potency (TAB165) | Potency (W2) | max response (KB-3-1) 0.415%

COc1cc(NCCCC(C)N)c2ncccc2c1 (stereo unspecified)
active: Potency (PAD) 398 nM | Potency (PC15) 3550 nM | Potency (PC26) 1690 nM | Potency (SC27B) 11200 nM | Potency (TAB109) 4470 nM | Potency (TAB113) 8910 nM | Potency (TAB165) 2240 nM | Potency (W2) 1510 nM
inactive: Potency (PC49) | max response (KB-3-1) -4.33%

CN1c2c(nc(N)[nH]c2=O)NCC1CNc1ccc(C(=O)NC(CCC(=O)O)C(=O)O)cc1 (stereo unspecified)
inactive: Potency (PAD) | Potency (PC15) | Potency (PC26) | Potency (PC49) | Potency (SC27B) | Potency (TAB109) | Potency (TAB165) | Potency (W2) | max response (KB-3-1) 9%

O=C(/C=C/c1cccc(F)c1)NC1CC1
inactive: Potency (PAD) | Potency (PC15) | Potency (PC26) | Potency (PC49) | Potency (SC27B) | Potency (TAB109) | Potency (TAB113) | Potency (TAB165) | Potency (W2) | max response (KB-3-1) -16.5%

Nc1ncnc2c1ncn2[C@H]1CC[C@@H](CO)O1
inactive: Potency (PAD) | Potency (PC15) | Potency (PC26) | Potency (PC49) | Potency (SC27B) | Potency (TAB109) | Potency (TAB113) | Potency (TAB165) | Potency (W2) | max response (KB-3-1) -2.72%

Cc1ncc(C[n+]2csc(CCOP(=O)(O)O)c2C)c(N)n1
inactive: Potency (PAD) | Potency (PC15) | Potency (PC26) | Potency (PC49) | Potency (SC27B) | Potency (TAB109) | Potency (TAB113) | Potency (TAB165) | Potency (W2) | max response (KB-3-1) -2.14%

CCC(C)[C@@H](N)C(=O)O (stereo partly specified)
inactive: Potency (PAD) | Potency (PC15) | Potency (PC26) | Potency (PC49) | Potency (SC27B) | Potency (TAB109) | Potency (TAB113) | Potency (TAB165) | Potency (W2) | max response (KB-3-1) 1.62%

OC[C@H]1O[C@@H]2O[C@H]3[C@H](O)[C@@H](O)[C@@H](O[C@H]4[C@H](O)[C@@H](O)[C@@H](O[C@H]5[C@H](O)[C@@H](O)[C@@H](O[C@H]6[C@H](O)[C@@H](O)[C@@H](O[C@H]7[C@H](O)[C@@H](O)[C@@H](O[C@H]1[C@H](O)[C@H]2O)O[C@@H]7CO)O[C@@H]6CO)O[C@@H]5CO)O[C@@H]4CO)O[C@@H]3CO
inactive: Potency (PAD) | Potency (PC15) | Potency (PC26) | Potency (PC49) | Potency (SC27B) | Potency (TAB109) | Potency (TAB113) | Potency (TAB165) | Potency (W2) | max response (KB-3-1) 3.87%

CCOC(=O)c1c[nH]c2cc(OCC(C)C)c(OCC(C)C)cc2c1=O
inactive: max response (KB-3-1) 5.44%
active: Potency (PAD) 158 nM | Potency (PC15) 112 nM | Potency (PC26) 120 nM | Potency (PC49) 141 nM | Potency (SC27B) 100 nM | Potency (TAB109) 89.1 nM | Potency (TAB113) 112 nM | Potency (TAB165) 70.8 nM | Potency (W2) 53.6 nM

Source: PubChem BioAssay (NCATS)
